CHO-K1 Ca antag: counter-screen for M1 antagonists: effect in parental CHO-K1 cells; ATP-induced calcium, Fluo-8 fluorescence; inhibition, % at 3 µM; actives 0.6% (n = 360,000);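 active means inhibition above a per-plate cutoff, the plate's mean sample inhibition plus 3 SD, cut at about 24% in these data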;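 further: 0% = DMSO plus EC80 ATP and 100% = DMSO alone without ATP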
M1 ag: activates human CHRM1 receptor | P11229 | CHO-K1 hM1, Fluo-8 calcium fluorescence, agonist mode; 0% DMSO, 100% acetylcholine EC100 | activation, % at 3 µM | actives 0.33% (n = 360,000) | AID 588814;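 active means activation above the run's mean compound activation plus 3 SD, cut at about 16% in these data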;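 further: peak over basal fluorescence ratio within a 140 s kinetic read after compound addition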
Target sequence (P11229 whole entry, looked up): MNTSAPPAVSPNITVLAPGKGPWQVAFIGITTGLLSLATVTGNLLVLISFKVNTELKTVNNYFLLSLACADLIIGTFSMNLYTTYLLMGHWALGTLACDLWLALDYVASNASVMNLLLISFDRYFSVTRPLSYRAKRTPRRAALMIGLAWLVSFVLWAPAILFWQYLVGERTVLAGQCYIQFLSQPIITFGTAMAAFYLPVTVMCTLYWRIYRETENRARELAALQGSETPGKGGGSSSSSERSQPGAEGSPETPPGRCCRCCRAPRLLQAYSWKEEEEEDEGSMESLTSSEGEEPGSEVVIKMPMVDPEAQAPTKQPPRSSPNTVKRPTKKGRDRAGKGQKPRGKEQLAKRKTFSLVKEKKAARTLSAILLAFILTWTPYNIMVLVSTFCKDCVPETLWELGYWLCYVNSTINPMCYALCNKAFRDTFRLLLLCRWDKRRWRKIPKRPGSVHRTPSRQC
M1 PAM parental: counter-screen for M1 PAMs: effect in parental CHO-K1 cells; ATP EC20, Fluo-8 calcium fluorescence; 0% at ATP EC20, 100% at ATP max; activation, % at 3 µM; actives 0.02% (n = 360,000);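 active means activation above the run cutoff, the mean activation of all test compounds plus 3 SD, cut at about 40% in these data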;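 further: peak over basal fluorescence ratio in a 140 s read after ATP addition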
CHRM1 PAM: potentiates human M1 receptor response to acetylcholine; AID 588819; actives 0.088% (n = 360,000); CHO-K1 hM1, Fluo-8 calcium fluorescence, ACh EC20; 0% = ACh EC20, 100% = maximal ACh; activation, % at 3 µM; P11229; in the data active means activation above about 19%, passing the limit was not always enough
M1 antag: human CHRM1 antagonism | CHO-K1 hM1, Fluo-8 calcium fluorescence, ACh EC80 antagonist | AID 588852 | actives 1.3% (n = 360,000) | inhibition, % at 3 µM;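 active means percent inhibition above its own plate's cutoff, namely the mean of that plate's compound wells plus 3 SD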;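 further: peak over basal fluorescence ratio during 140 s after agonist addition; 0% = ACh EC80 plus DMSO and 100% = DMSO alone without agonist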
CHO-K1 Ca ag: M1 agonist counterscreen hit in parental CHO-K1 cells | Fluo-8 calcium fluorescence; scaled to maximal ATP response, vehicle zero | activation, % at 3 µM | actives 0.48% (n = 360,000); in the data active means activation above about 15%;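 further: untransfected CHO-K1 host cells lacking M1 receptor as counterscreen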
Numbers without * were called inactive. Rows were chosen to be rich in hits. Some 2.3% of all compounds tested hit in one or more screens of this group.

`O=c1c(O)c(-c2ccc(O)cc2)oc2cc(O)cc(O)c12` gave CHO-K1 Ca antag -8.3, M1 ag 19.0*, M1 PAM parental 8.4, CHRM1 PAM 14.8, M1 antag -6.8 and CHO-K1 Ca ag 1.6.
CNC(=S)NNC(=O)c1cn(C)nc1C was read as CHO-K1 Ca antag 24.2*, M1 ag 0.5, M1 PAM parental -14.7, CHRM1 PAM 6.0, M1 antag 6.9 and CHO-K1 Ca ag -0.7.
`CCOC(=O)C1CCN(Cc2ccc(N(C)C)cc2)CC1` gave CHO-K1 Ca antag 41.1*, M1 ag -1.5, M1 PAM parental -3.5, CHRM1 PAM 2.2, M1 antag 4.3 and CHO-K1 Ca ag -0.3.
For CCOc1ccccc1NC(=O)COC(=O)c1c(CC)noc1C the results were CHO-K1 Ca antag 2.7, M1 ag 1.4, M1 PAM parental 8.0, CHRM1 PAM 12.8, M1 antag -6.8 and CHO-K1 Ca ag -0.5.
`CCc1cc(C(=O)OCC(=O)N2CCC(c3ccccc3)=N2)sc1C` gave CHO-K1 Ca antag -9.7, M1 ag -6.2, M1 PAM parental 11.2, CHRM1 PAM -21.5, M1 antag 47.6* and CHO-K1 Ca ag 0.7.
O=C(NCCc1ccccc1)C(=O)NCC1OCCCN1S(=O)(=O)c1cccs1 (stereo unspecified) was read as CHO-K1 Ca antag 3.5, M1 ag -2.0, M1 PAM parental -17.6, CHRM1 PAM 2.4, M1 antag -8.1 and CHO-K1 Ca ag 1.2.
For O=C(Nc1ccccc1)c1cc(S(=O)(=O)Nc2cccnc2)ccc1Cl the results were CHO-K1 Ca antag 17.0, M1 ag -0.8, M1 PAM parental -20.0, CHRM1 PAM 9.4, M1 antag -19.6 and CHO-K1 Ca ag 0.4.
For CCCOc1ccc(C(=O)N2CCCC2C(=O)O)cc1 (stereo unspecified) the results were CHO-K1 Ca antag -31.1, M1 ag 2.9, M1 PAM parental 13.8, CHRM1 PAM 27.8*, M1 antag -24.1 and CHO-K1 Ca ag 0.4.
Screening CCOC(=O)/C(=C\C=C1/Sc2cc(OCC)c(OCC)cc2N1CC)C(C)=O returned CHO-K1 Ca antag 17.8, M1 ag 44.2*, M1 PAM parental -2.4, CHRM1 PAM -14.7, M1 antag 24.4 and CHO-K1 Ca ag 38.3*.
`Cc1ccc(Cl)cc1N1CCN(C(=O)CCS(=O)(=O)c2ccc3c(c2)NC(=O)CO3)CC1` gave CHO-K1 Ca antag 5.2, M1 ag 5.3, M1 PAM parental -17.1, CHRM1 PAM -18.6, M1 antag 37.0* and CHO-K1 Ca ag 15.5*.
`Cn1c(-c2ccncc2)nc2ccccc21` gave CHO-K1 Ca antag -6.5, M1 ag -4.9, M1 PAM parental 0.7, CHRM1 PAM 3.2, M1 antag -5.5 and CHO-K1 Ca ag -0.1.
For COc1ccc(Cc2noc(=O)[nH]2)cc1 the results were CHO-K1 Ca antag -16.0, M1 ag -3.4, M1 PAM parental 17.8, CHRM1 PAM -2.2, M1 antag -3.1 and CHO-K1 Ca ag 0.6.
CC(C)c1ccc(/C=C(\NC(=O)c2ccccc2)C(=O)NCCN2CCOCC2)cc1 was read as CHO-K1 Ca antag 9.5, M1 ag 1.2, M1 PAM parental -0.2, CHRM1 PAM 8.4, M1 antag -12.2 and CHO-K1 Ca ag 0.5.
CCN1CCN(c2ccc(N3CCN(S(=O)(=O)c4ccc(C)c([N+](=O)[O-])c4)CC3)nn2)CC1 was read as CHO-K1 Ca antag 2.6, M1 ag -7.0, M1 PAM parental -10.3, CHRM1 PAM -20.9, M1 antag 28.6* and CHO-K1 Ca ag -0.5.
Screening COC(=O)c1oc2ccccc2c1NC(=O)c1ccccc1O returned CHO-K1 Ca antag 1.2, M1 ag -4.0, M1 PAM parental 10.8, CHRM1 PAM 0.5, M1 antag -0.8 and CHO-K1 Ca ag 3.4.
CC(CN1CCN(CCOCCO)CC1)CN1c2ccccc2Sc2ccc(Cl)cc21 (stereo unspecified) was read as CHO-K1 Ca antag -2.4, M1 ag 0.0, M1 PAM parental 9.5, CHRM1 PAM -27.6, M1 antag 56.1* and CHO-K1 Ca ag 5.8.
Screening O=C(NS(=O)(=O)Oc1ccc(Cl)cc1)OC[C@@H]1CCCN2CCCC[C@H]12 returned CHO-K1 Ca antag 13.6, M1 ag -5.5, M1 PAM parental -10.1, CHRM1 PAM -1.2, M1 antag 5.3 and CHO-K1 Ca ag -0.5.
`CC(C)C(=O)Nc1ccc(C(=O)Nc2ccc(S(=O)(=O)N3CCOCC3)cc2)cc1` gave CHO-K1 Ca antag -2.7, M1 ag -0.6, M1 PAM parental 15.0, CHRM1 PAM 11.5, M1 antag -21.2 and CHO-K1 Ca ag 0.5.
Screening c1ccc(COc2ccc(CNCc3cccnc3)cc2)cc1 returned CHO-K1 Ca antag -8.2, M1 ag -12.5, M1 PAM parental 23.7, CHRM1 PAM -31.9, M1 antag 31.4* and CHO-K1 Ca ag 3.3.
`O=C(COC(=O)COc1ccccc1)NCCC1=CCCCC1` gave CHO-K1 Ca antag -7.3, M1 ag -4.8, M1 PAM parental -12.4, CHRM1 PAM 6.6, M1 antag -1.7 and CHO-K1 Ca ag -0.1.
Screening Cc1noc(C)c1NC(=O)N(C)C[C@H]1OCc2cnnn2CCCC(=O)N([C@H](C)CO)C[C@H]1C returned CHO-K1 Ca antag -4.7, M1 ag 5.2, M1 PAM parental 13.1, CHRM1 PAM 26.6*, M1 antag -21.0 and CHO-K1 Ca ag 0.2.
For O=c1c2c3c(sc2nc2n1CCCCC2)CCCCC3 the results were CHO-K1 Ca antag 9.6, M1 ag -8.8, M1 PAM parental -5.1, CHRM1 PAM -16.4, M1 antag 14.4 and CHO-K1 Ca ag -0.1.
For OC1(c2ccc(OC(F)F)cc2)CSC(=Nc2cccnc2)N1C1CC1 (stereo unspecified) the results were CHO-K1 Ca antag 12.2, M1 ag 1.2, M1 PAM parental 3.4, CHRM1 PAM -16.2, M1 antag 21.4* and CHO-K1 Ca ag 7.7.
`O=C(c1cc(N2C(=O)C3C4CCC(C4)C3C2=O)ccc1Cl)N1CCN(c2ccccc2)CC1` (stereo unspecified) gave CHO-K1 Ca antag -0.5, M1 ag -5.3, M1 PAM parental 9.7, CHRM1 PAM -7.8, M1 antag 7.3 and CHO-K1 Ca ag 22.5*.
For CC1(C)Cc2c(sc3ncn(N)c(=N)c23)CO1 the results were CHO-K1 Ca antag 26.8*, M1 ag -0.5, M1 PAM parental -4.5, CHRM1 PAM 9.2, M1 antag -16.0 and CHO-K1 Ca ag -0.5.
CC(=O)c1ccc(NC(=S)NC(NC(=O)c2ccco2)C(Cl)(Cl)Cl)cc1 (stereo unspecified) was read as CHO-K1 Ca antag -14.3, M1 ag 16.9*, M1 PAM parental 8.3, CHRM1 PAM 9.6, M1 antag -6.5 and CHO-K1 Ca ag 5.1.
